An excerpt weighted towards active compounds, which were near 3.8% of everything screened.
Jurkat NFkB inh: inhibitors of induced NF-kB luciferase reporter, primary screen, TCR NF-kB activation inhibitor project, cell-based, luminescence, uHTS; AID 435003, 2010; actives 0.53% (n = 330,000); inhibition, % at 4 µM; Jurkat, PMA/ionomycin-induced NF-kB luciferase reporter; in the data active means inhibition above about 50%
Mdm2 MdmX PPI: inhibitors of human Mdm2-MdmX association, primary screen, cell-based, luminescence, split luciferase, SaOS-2, uHTS. actives 3% (n = 330,000). SaOS-2 split-luciferase Mdm2/MdmX complementation. inhibition, % at 8 µM;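 active means inhibition of at least 50% at 8 µM in the primary screen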
NTR1 ag: agonists of human NTR1, primary screen, imaging, U2OS cells, beta-arrestin-GFP, high content; activation, % at 20 µM; AID 493036, 2011; NTR1-U2OS beta-arrestin-GFP spot imaging, agonist mode; actives 0.17% (n = 330,000); Neurotensin receptor type 1 (Homo sapiens), P30989;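 active means activation at or above 40% of the spot to cytoplasm intensity ratio, with at least 20 cells analyzed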;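 further: 0% = DMSO without peptide and 100% = 100 nM NTR1 peptide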
Target sequence (P30989 whole entry, looked up): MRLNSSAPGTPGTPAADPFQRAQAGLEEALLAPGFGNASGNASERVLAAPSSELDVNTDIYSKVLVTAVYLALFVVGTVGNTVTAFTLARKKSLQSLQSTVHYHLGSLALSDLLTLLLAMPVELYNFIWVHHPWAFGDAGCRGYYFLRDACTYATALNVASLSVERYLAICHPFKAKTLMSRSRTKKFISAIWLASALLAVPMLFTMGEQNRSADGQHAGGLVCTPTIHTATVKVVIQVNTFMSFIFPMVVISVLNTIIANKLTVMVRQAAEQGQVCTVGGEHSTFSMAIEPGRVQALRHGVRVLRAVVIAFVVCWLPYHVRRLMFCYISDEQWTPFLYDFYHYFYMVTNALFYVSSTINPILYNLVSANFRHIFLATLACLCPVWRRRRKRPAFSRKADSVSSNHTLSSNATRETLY
697 NFkB inh: inhibitors of PMA/ionomycin-induced NF-kB reporter, 697 cells, primary screen, B-cell NF-kB inhibitor project, cell-based, luminescence, uHTS; inhibition, % at 4 µM; actives 0.33% (n = 330,000); 697 B-cell NF-kB luciferase reporter, 16 h; in the data active means inhibition above about 35%
Beta cell apopt: inhibitors of cytokine-induced beta cell apoptosis, primary screen, luminescence; INS-1E cytokine-induced death, ATP luminescence, 48 h; percent of positive-control rescue, neutral wells zero; protection from apoptosis, % (no concentration beside the values); actives 0.8% (n = 300,000); AID 435005, 2010;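 active means Every replicate reaches about 75%, or at least half do and their mean reaches it too, limit read from the data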;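 further: 0% = cytokine-treated negative control wells and 100% = positive control rescue; higher means more ATP so stronger rescue from cytokine killing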
A1 inh: caspase 3/7 activation in MEF A1-2A-BIM cells, primary screen, A1 inhibitor project, cell-based, luminescence, HTS; caspase activation, % (test concentration not listed); actives 0.066% (n = 330,000); AID 2462, 2010; Caspase-Glo 3/7 luminescence, 3 h; percent of clofoctol response, vehicle zero;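 active means over half of replicate activation scores above 10%, or exactly half above 10 with the replicate mean above 10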
Mdm2-MdmX conf: Mdm2-MdmX complex disruptors, retested hits, confirmation, luminescence, single concentration | shares compounds with Mdm2 MdmX PPI | Mdm2-MdmX binding, luminescent assay | inhibition, % at 8 µM | actives 55% (n = 10,000); in the data active means inhibition above about 40%
FLuc counter: full-length luciferase signal inhibition, confirmation, counter-screen for Mdm2/MdmX interaction inhibitor project, cell-based, single concentration, SaOS-2 | SaOS-2 full-length luciferase counterscreen, luminescence | AID 504607, 2011 | shares compounds with Mdm2 MdmX PPI | actives 77% (n = 6,200) | inhibition, % at 8 µM;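 active means mean inhibition at 8 µM reaching about 37%, which flags the compound as non-specific, limit read from the data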;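 further: p53-null SaOS-2 cells with luciferase driven by a doxycycline-inducible promoter; compound on cells about two nights before reading with doxycycline added after day one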
An asterisk follows results filed as active; . = not tested or not shown.

SMILES	Jurkat NFkB inh	Mdm2 MdmX PPI	NTR1 ag	697 NFkB inh	Beta cell apopt	A1 inh	Mdm2-MdmX conf	FLuc counter
Clc1ccc2nc(C3CCN(Cc4nnnn4C4CCCCC4)CC3)[nH]c2c1	8.5	22.6	2.4	5.5	-6.2	-0.6	.	.
Cc1nc2ccc([N+](=O)[O-])cc2c(=O)n1Cc1ccc([N+](=O)[O-])cc1	8.1	20.0	1.6	28.5	2.6	0.1	.	.
O=C(c1cc(COc2ccc3ncccc3c2)on1)N1CCC(O)CC1	11.9	1.4	0.4	-17.5	.	0.2	.	.
COCCn1c(SCC(=O)Nc2ccc(C(N)=O)cc2)nc2c([nH]c3ccccc32)c1=O	6.7	73.8*	-0.1	1.9	-3.3	-0.2	34.5	51.5*
CSc1nc2nccc(/C=C\c3ccccc3)n2n1	-10.3	75.2*	7.2	4.5	-15.4	0.9	66.2*	23.7
Cc1ccc(C(C)(C)NC(=O)C2CCC(=O)N(CC3CCCCC3)C2)cc1 (centres undefined)	8.2	12.3	-2.2	4.0	0.9	-1.1	.	.
O=[N+]([O-])c1c(Nc2cccc(O)c2)cc(Cl)c2nonc12	16.2	100.3*	1.1	-12.1	34.4	1.5	99.7*	51.5*
Cc1cccc(N=c2oc3cc(O)ccc3cc2C(N)=O)c1	-2.3	50.4*	-2.9	-93.4	-0.6	-1.4	-36.6	.
Oc1cccc(Nc2nc(N3CCOCC3)nc(N3CCOCC3)n2)c1	-11.5	56.3*	1.5	31.6	-5.2	-0.7	43.0*	73.8*
Cc1cccc2c1-c1sc(C(=O)Nc3ccccc3N3CCN(C)CC3)cc1CO2	1.7	64.9*	11.5	10.9	4.3	-0.2	37.7	68.2*
CCCCCCC[C@@H](C/C=C/CCC(=O)N(C)C/C(=C/Cl)C/C(=C\C(=O)N1C[C@H](O)CC1=O)OC)OC	-6.1	40.1	31.4	-25.2	.	.	.	.
O=C(CN(Cc1ccccc1)C(=O)CCl)c1cccc(Br)c1	4.5	100.2*	-0.3	12.1	10.4	-0.2	80.1*	60.1*
O=C(Nc1cccc(NC(=O)c2ccccc2Cl)c1)c1ccc([N+](=O)[O-])o1	6.6	60.6*	1.7	10.3	96.1*	0.5	58.0*	42.4*
COc1ccc2c(c1OC)C(=O)N1c3ccccc3SC21 (centres undefined)	-91.6	-133.5	-1.3	-101.2	-5.5	-5.3	.	.
CCCN(C(=O)c1cc(Cl)nc2ccccc12)C1CCS(=O)(=O)C1 (centres undefined)	-6.5	9.1	1.2	-12.3	-8.2	0.4	.	.
CCn1cc(C(=O)NCCCOC(C)C)c(=O)c2cc(S(=O)(=O)N3CCOCC3)ccc21	13.6	18.4	-0.6	10.9	-1.3	1.0	.	.
N/C(=N\OC(=O)c1ccccc1)c1ccccn1	-77.5	41.6	-0.1	-141.6	13.5	-8.2	.	.
O=C(Nc1ccccc1)Nc1cc(Cl)cc(Cl)c1	-9.3	90.6*	11.8	13.6	69.8	-0.5	80.3*	22.6
Oc1[nH]c2ccc(Br)cc2c1N=NC(=S)NCC1CCCO1 (centres undefined)	2.9	67.9*	9.6	23.2	17.1	0.1	52.6*	48.2*
Cn1c(SCC(=O)Nc2ccc(F)cc2)nc2c([nH]c3ccccc32)c1=O	10.5	91.4*	4.9	-0.1	29.9	0.9	46.1*	90.5*
O=C1N[C@H](C(=O)O)CS1	-4.8	-34.6	0.2	5.0	.	0.5	.	.
Cc1nn(-c2cccc(C(F)(F)F)c2)c(Cl)c1/C=N/Nc1cccc(C(=O)O)c1	.	.	.	.	12.6	-4.2	.	.
COc1cc(Cl)c(NC2=CC(=O)C(=O)c3ccccc32)c(OC)c1	32.3	53.0*	-3.0	-35.4	104.9*	0.1	58.9*	49.6*
O=C(CCCN1C(=O)/C(=C/c2cccs2)SC1=S)Nc1ccccn1	9.5	55.6*	1.7	3.4	-7.3	-0.4	59.5*	97.7*
Oc1ccc(CN2CCc3ccccc3C2)c2cccnc12	37.0	51.1*	3.3	-2.9	112.5*	1.3	77.7*	24.4
SMILES	Jurkat NFkB inh	Mdm2 MdmX PPI	NTR1 ag	697 NFkB inh	Beta cell apopt	A1 inh	Mdm2-MdmX conf	FLuc counter
N#Cc1c(N)n(Cc2ccccc2)c(=O)c2cc([N+](=O)[O-])ccc12	-7.8	54.3*	2.1	-9.9	-6.2	-3.1	11.1	.
CCCCCCCCCC[N+](C)(C)CC/C=C1/c2ccccc2Sc2ccc(Cl)cc21	-0.4	82.8*	29.4	-0.4	91.4*	2.7	76.5*	19.3
COc1ccccc1NCC(O)Cn1c2ccccc2c2ccccc21 (centres undefined)	9.4	23.9	30.9	4.3	-1.3	-1.5	.	.
O=C(COC(=O)Cc1ccc(S(=O)(=O)N2CCOCC2)s1)Nc1ccc(OC(F)F)cc1	8.2	27.9	1.6	2.9	2.4	0.3	.	.
FC(F)(F)c1cnc(NNC(=S)Nc2ccc(Cl)cc2)c(Cl)c1	12.5	90.3*	3.7	-12.5	93.4*	-0.7	66.5*	23.3
COc1cc(C(=O)Nc2nc(-c3ccc(Cl)cc3)c(C)s2)ccc1OCC(=O)Nc1ccc(F)cc1	-1.3	77.9*	0.5	1.0	11.7	-0.6	65.8*	70.7*
COc1ccc(N=CC2=C(Nc3ccc(OC)cc3)c3c(C)nn(-c4ccccn4)c3CC2)cc1	21.5	90.3*	4.4	-38.8	109.7*	-0.4	71.7*	22.0
C/C(=N\Nc1nc(-c2ccccc2O)nc2ccccc12)c1ccccc1	-15.5	18.0	9.3	-25.9	16.6	0.0	.	.
COc1cccc(CNC(=O)C2CCN(c3nnc(N4CCCC4=O)s3)CC2)c1	-2.8	-5.6	0.4	-11.3	-5.0	0.6	.	.

From PubChem BioAssay
